Data: PubChem BioAssay AID1159580 (chemical genetic matrix, 2015)
“And” between values parts separate entries of the source, which are not always exact repeats. Equal entries are not always repeated. Hit rate of the full screen: of about 5,500 compounds, about 2,000 (36%) were called active. Roughly 18% stayed inconclusive and do not appear here. Rule as the data show it: active = normalized growth mostly below about 0.91 (no sharp cut-off); inconclusive = no clear call, values can overlap the other calls; inactive = mostly above about 0.92. This is one part of the list. Where a SMILES comes first, the peptide text is derived from it. The star is where a group is joined. For = O=C*

Experiment: chemical genetic growth profiling, strain panel (AID 1159580);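 also: tested at 20 µM; growth read once vehicle control cultures reached saturation at 30 °C; 1 = growth at the plate median or of vehicle wells; lower values mean less growth of the strain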
Conditions: growth OD

Measured: normalized growth

CSCCC(NC=O)C(=O)NC(Cc1ccccc1)C(=O)O (stereo not drawn) (For-Met-Phe-OH; configuration not given here)
inactive: S. cerevisiae deletion strains, locus YAL013W, strain DEP1, hits give low values 1.02 | S. cerevisiae deletion strains, locus YBR021W, strain FUR4, hits give low values 1.04 | S. cerevisiae deletion strains, locus YBR229C, strain ROT2, hits give low values 1.01 | S. cerevisiae deletion strains, locus YCL029C, strain bik1, hits give low values 1.03 | S. cerevisiae deletion strains, locus YDL035C, strain GPR1, hits give low values 1.03 | S. cerevisiae deletion strains, locus YDL074C, strain BRE1, hits give low values 1.02 | S. cerevisiae deletion strains, locus YDL101C, strain DUN1, hits give low values 1.01 | S. cerevisiae deletion strains, locus YDL134C, strain PPH21, hits give low values 1.03 | S. cerevisiae deletion strains, locus YDL185W, strain tfp1, hits give low values 1.02 | S. cerevisiae deletion strains, locus YDL192W, strain arf1, hits give low values 1.02 | S. cerevisiae deletion strains, locus YDR101C, strain arx1, hits give low values 0.998 | S. cerevisiae deletion strains, locus YDR150W, strain NUM1, hits give low values 1.01 | S. cerevisiae deletion strains, locus YDR162C, strain NBP2, hits give low values 1.01 | S. cerevisiae deletion strains, locus YDR318W, strain mcm21, hits give low values 1.02 | S. cerevisiae deletion strains, locus YDR388W, hits give low values 1.02 | S. cerevisiae deletion strains, locus YDR502C, strain sam2, hits give low values 1.01 | S. cerevisiae deletion strains, locus YEL061C, strain CIN8, hits give low values 1.01 | S. cerevisiae deletion strains, locus YER110C, hits give low values 1.02 | S. cerevisiae deletion strains, locus YER155C, strain BEM2, hits give low values 1 | S. cerevisiae deletion strains, locus YER167W, strain BCK2, hits give low values 1 | S. cerevisiae deletion strains, locus YGL078C, strain dbp3, hits give low values 1.01 | S. cerevisiae deletion strains, locus YGL086W, strain mad1, hits give low values 1 | S. cerevisiae deletion strains, locus YGL248W, strain PDE1, hits give low values 1 | S. cerevisiae deletion strains, locus YGR135W, strain pre9, hits give low values 1.02 | S. cerevisiae deletion strains, locus YGR229C, strain SMI1, hits give low values 1.02 | S. cerevisiae deletion strains, locus YGR252W, strain gcn5, hits give low values 1.03 | S. cerevisiae deletion strains, locus YHR030C, strain SLT2, hits give low values 1.01 and 1.07 | S. cerevisiae deletion strains, locus YHR079C, strain IRE1 (second series), hits give low values 1.02 | S. cerevisiae deletion strains, locus YHR079C, strain IRE1, hits give low values 1.04 | S. cerevisiae deletion strains, locus YHR094C, strain hxt1, hits give low values 1.02 | S. cerevisiae deletion strains, locus YHR129C, strain ARP1, hits give low values 1 | S. cerevisiae deletion strains, locus YHR200W, strain rpn10, hits give low values 1.03 | S. cerevisiae deletion strains, locus YIL066C, strain RNR3, hits give low values 1.01 | S. cerevisiae deletion strains, locus YIL073C, strain SPO22, hits give low values 1.08 | S. cerevisiae deletion strains, locus YIL125W, strain kgd1, hits give low values 1.01 | S. cerevisiae deletion strains, locus YIR030C, strain dcg1, hits give low values 1.01 | S. cerevisiae deletion strains, locus YJL095W, strain BCK1, hits give low values 1 and 1.06 | S. cerevisiae deletion strains, locus YJL134W, strain LCB3, hits give low values 1 | S. cerevisiae deletion strains, locus YJL168C, strain set2, hits give low values 1.01 | S. cerevisiae deletion strains, locus YJL187C, strain SWE1 (second series), hits give low values 1.01 | S. cerevisiae deletion strains, locus YJR043C, strain POL32, hits give low values 1.01 | S. cerevisiae deletion strains, locus YJR066W, strain TOR1, hits give low values 1.01 | S. cerevisiae deletion strains, locus YKL009W, strain mrt4, hits give low values 1.02 | S. cerevisiae deletion strains, locus YKL068W, hits give low values 1.01 | S. cerevisiae deletion strains, locus YKL085W, strain MDH1 (second series), hits give low values 1.01 | S. cerevisiae deletion strains, locus YKL085W, strain MDH1, hits give low values 1.01 | S. cerevisiae deletion strains, locus YKL190W, strain CNB1, hits give low values 1.01 | S. cerevisiae deletion strains, locus YKR001C, strain vps1, hits give low values 1.02 | S. cerevisiae deletion strains, locus YLR039C, strain RIC1, hits give low values 1.06 | S. cerevisiae deletion strains, locus YLR058C, strain SHM2, hits give low values 1.01 | S. cerevisiae deletion strains, locus YLR102C, strain apc9, hits give low values 1.02 | S. cerevisiae deletion strains, locus YLR113W, strain HOG1, hits give low values 0.978 | S. cerevisiae deletion strains, locus YLR262C, strain YPT6, hits give low values 1.04 | S. cerevisiae deletion strains, locus YLR268W, strain sec22, hits give low values 1.02 | S. cerevisiae deletion strains, locus YLR330W, strain CHS5, hits give low values 1.01 | S. cerevisiae deletion strains, locus YLR342W, strain FKS1 (second series), hits give low values 1.03 | S. cerevisiae deletion strains, locus YLR371W, strain rom2, hits give low values 1.02 | S. cerevisiae deletion strains, locus YLR418C, strain cdc73, hits give low values 1.06 | S. cerevisiae deletion strains, locus YML016C, strain PPZ1, hits give low values 0.999 | S. cerevisiae deletion strains, locus YML032C, strain rad52, hits give low values 1.02 | S. cerevisiae deletion strains, locus YML124C, strain tub3, hits give low values 1.01 | S. cerevisiae deletion strains, locus YMR078C, strain ctf18, hits give low values 1.01 | S. cerevisiae deletion strains, locus YMR223W, strain ubp8, hits give low values 1.02 | S. cerevisiae deletion strains, locus YMR263W, strain SAP30, hits give low values 1.01 | S. cerevisiae deletion strains, locus YMR307W, strain GAS1, hits give low values 1.04 | S. cerevisiae deletion strains, locus YNL067W, strain RPL9B, hits give low values 1.02 | S. cerevisiae deletion strains, locus YNL128W, strain TEP1, hits give low values 1.04 | S. cerevisiae deletion strains, locus YNL183C, strain NPR1, hits give low values 0.989 | S. cerevisiae deletion strains, locus YNL233W, strain BNI4, hits give low values 1 | S. cerevisiae deletion strains, locus YNL250W, strain rad50, hits give low values 1.01 | S. cerevisiae deletion strains, locus YNL271C, strain bni1, hits give low values 1.02 | S. cerevisiae deletion strains, locus YNL298W, strain CLA4, hits give low values 1.03 | S. cerevisiae deletion strains, locus YNL307C, strain MCK1, hits give low values 1.03 | S. cerevisiae deletion strains, locus YNL322C, strain KRE1, hits give low values 1.01 | S. cerevisiae deletion strains, locus YNR052C, strain pop2, hits give low values 1.02 | S. cerevisiae deletion strains, locus YOL006C, strain TOP1, hits give low values 0.99 | S. cerevisiae deletion strains, locus YOL012C, strain htz1 0.63 | S. cerevisiae deletion strains, locus YOL147C, strain pex11, hits give low values 1.03 | S. cerevisiae deletion strains, locus YOR061W, strain CKA2, hits give low values 1 | S. cerevisiae deletion strains, locus YOR069W, strain VPS5, hits give low values 1.01 | S. cerevisiae deletion strains, locus YOR136W, strain idh2, hits give low values 1.02 | S. cerevisiae deletion strains, locus YOR144C, strain elg1, hits give low values 1.01 | S. cerevisiae deletion strains, locus YOR184W, strain ser1, hits give low values 1.02 | S. cerevisiae deletion strains, locus YOR231W, strain MKK1, hits give low values 1.02 | S. cerevisiae deletion strains, locus YOR316C, strain cot1, hits give low values 1.03 | S. cerevisiae deletion strains, locus YPL055C, strain LGE1, hits give low values 0.997 | S. cerevisiae deletion strains, locus YPL241C, strain CIN2, hits give low values 1 | S. cerevisiae deletion strains, locus YPL256C, strain CLN2, hits give low values 1.07 | S. cerevisiae deletion strains, locus YPR119W, strain clb2, hits give low values 1.01 | S. cerevisiae deletion strains, locus YPR141C, strain kar3, hits give low values 1.01 | S. cerevisiae deletion strains, locus YPR163C, strain tif3, hits give low values 1.01 | S. cerevisiae deletion strains, locus YPR167C, strain met16, hits give low values 1.03 | S. cerevisiae deletion strains, strain wtn01, hits give low values 1.04 | S. cerevisiae strains, strain wild type, hits give low values 1.01
